Source: PMC5540273 (PLoS ONE, 2017)

Experiments:
Details in all cases: concentration: 1 μM, replicates: in singlicate; n = 1
[1] = tested on: SGK2
[2] = tested on: SGK3
[3] = tested on: SGK
[4] = tested on: SIK2
[5] = tested on: SIK
[6] = tested on: SLK
[7] = tested on: T1, SNARK
T1 construct: gene NUAK2

[8] = tested on: SNRK
[9] = tested on: SRC
[10] = tested on: SRMS
[11] = tested on: SRPK1
[12] = tested on: SRPK2
[13] = tested on: SRPK3
[14] = tested on: STK16
[15] = tested on: STK33
[16] = tested on: STK35
[17] = tested on: STK36
[18] = tested on: STK39
[19] = tested on: SYK
[20] = tested on: SgK110
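Note: KINOMEscan kinase panel screen.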

Cl.c1ccc(Cn2cnc3cc(Nc4ncnc5ccccc45)ccc32)cc1 [GW272142]
%Inh [1]: 0% | %Inh [2]: 0% | %Inh [3]: 0% | %Inh [4]: 0% | %Inh [5]: 0% | %Inh [6]: 20% | %Inh [7]: 0% | %Inh [8]: 0% | %Inh [9]: 0% | %Inh [10]: 0% | %Inh [11]: 19% | %Inh [12]: 0% | %Inh [13]: 0% | %Inh [14]: 28% | %Inh [15]: 0% | %Inh [16]: 0% | %Inh [17]: 0% | %Inh [18]: 7% | %Inh [19]: 11% | %Inh [20]: 0%

O=C1NC(=O)C(c2ccccc2)=C1Nc1cccc(O)c1 [SB-390534]
%Inh [1]: 9% | %Inh [2]: 20% | %Inh [3]: 11% | %Inh [4]: 0% | %Inh [5]: 0% | %Inh [6]: 51% | %Inh [7]: 16% | %Inh [8]: 0% | %Inh [9]: 0% | %Inh [10]: 17% | %Inh [11]: 20% | %Inh [12]: 7% | %Inh [13]: 0% | %Inh [14]: 0% | %Inh [15]: 4% | %Inh [16]: 2% | %Inh [17]: 0% | %Inh [18]: 4% | %Inh [19]: 6% | %Inh [20]: 0%

Cc1nn2c(=O)cc(N3CCOCC3)nc2n1Cc1cccc(Cl)c1Cl [GSK2342769]
%Inh [1]: 0% | %Inh [2]: 0% | %Inh [3]: 0% | %Inh [4]: 0% | %Inh [5]: 0% | %Inh [6]: 4% | %Inh [7]: 0% | %Inh [8]: 0% | %Inh [9]: 4% | %Inh [10]: 0% | %Inh [11]: 19% | %Inh [12]: 0% | %Inh [13]: 0% | %Inh [14]: 0% | %Inh [15]: 0% | %Inh [16]: 0% | %Inh [17]: 0% | %Inh [18]: 10% | %Inh [19]: 8% | %Inh [20]: 0%

Nc1ncnc2c1ncn2-c1cccc(F)c1 [SKF-97560]
%Inh [1]: 38% | %Inh [2]: 0% | %Inh [3]: 37% | %Inh [4]: 0% | %Inh [5]: 1% | %Inh [6]: 18% | %Inh [7]: 13% | %Inh [8]: 20% | %Inh [9]: 22% | %Inh [10]: 14% | %Inh [11]: 16% | %Inh [12]: 0% | %Inh [13]: 0% | %Inh [14]: 6% | %Inh [15]: 6% | %Inh [16]: 0% | %Inh [17]: 4% | %Inh [18]: 0% | %Inh [19]: 25% | %Inh [20]: 5%

Nc1n[nH]c2ncc(-c3ccccc3)cc12 [SB-517081]
%Inh [1]: 2% | %Inh [2]: 9% | %Inh [3]: 7% | %Inh [4]: 12% | %Inh [5]: 2% | %Inh [6]: 0% | %Inh [7]: 0% | %Inh [8]: 0% | %Inh [9]: 0% | %Inh [10]: 8% | %Inh [11]: 0% | %Inh [12]: 12% | %Inh [13]: 12% | %Inh [14]: 22% | %Inh [15]: 0% | %Inh [16]: 0% | %Inh [17]: 0% | %Inh [18]: 0% | %Inh [19]: 8% | %Inh [20]: 0%

Nc1n[nH]c2nnc(-c3ccccc3)c(-c3ccccc3)c12 [GW554060]
%Inh [1]: 0% | %Inh [2]: 1% | %Inh [3]: 24% | %Inh [4]: 0% | %Inh [5]: 0% | %Inh [6]: 24% | %Inh [7]: 0% | %Inh [8]: 0% | %Inh [9]: 0% | %Inh [10]: 0% | %Inh [11]: 0% | %Inh [12]: 0% | %Inh [13]: 9% | %Inh [14]: 25% | %Inh [15]: 0% | %Inh [16]: 0% | %Inh [17]: 0% | %Inh [18]: 35% | %Inh [19]: 0% | %Inh [20]: 0%

CN1C(=O)C(Nc2cc(Cl)c(O)c(Cl)c2)=C(c2ccc(Cl)cc2)C1=O [SB-404321]
%Inh [1]: 0% | %Inh [2]: 0% | %Inh [3]: 0% | %Inh [4]: 0% | %Inh [5]: 0% | %Inh [6]: 0% | %Inh [7]: 0% | %Inh [8]: 0% | %Inh [9]: 0% | %Inh [10]: 0% | %Inh [11]: 0% | %Inh [12]: 0% | %Inh [13]: 96.2% | %Inh [14]: 0% | %Inh [15]: 0% | %Inh [16]: 0% | %Inh [17]: 19% | %Inh [18]: 0% | %Inh [19]: 0% | %Inh [20]: 0%

CC(C)(C)c1ccc(C(=O)Nc2cn3cc(-c4ccccc4)ccc3n2)cc1
%Inh [1]: 0% | %Inh [2]: 0% | %Inh [3]: 0% | %Inh [4]: 66% | %Inh [5]: 0% | %Inh [6]: 9% | %Inh [7]: 0% | %Inh [8]: 0% | %Inh [9]: 0% | %Inh [10]: 0% | %Inh [11]: 0% | %Inh [12]: 3% | %Inh [13]: 0% | %Inh [14]: 0% | %Inh [15]: 3% | %Inh [16]: 47% | %Inh [17]: 8% | %Inh [18]: 0% | %Inh [19]: 0% | %Inh [20]: 0%

COc1cc2ncn(-c3cc(OCc4ccncc4)c(C(N)=O)s3)c2cc1OC [GSK336313]
%Inh [1]: 0% | %Inh [2]: 3% | %Inh [3]: 0% | %Inh [4]: 0% | %Inh [5]: 0% | %Inh [6]: 43% | %Inh [7]: 4% | %Inh [8]: 0% | %Inh [9]: 0% | %Inh [10]: 0% | %Inh [11]: 23% | %Inh [12]: 0% | %Inh [13]: 0% | %Inh [14]: 25% | %Inh [15]: 0% | %Inh [16]: 0% | %Inh [17]: 0% | %Inh [18]: 4% | %Inh [19]: 26% | %Inh [20]: 0%

Nc1nccc2scc(-c3ccc4c(c3)CCN4C(=O)Cc3ccccc3)c12 [GSK2576924]
%Inh [1]: 0% | %Inh [2]: 16% | %Inh [3]: 0% | %Inh [4]: 4% | %Inh [5]: 0% | %Inh [6]: 14% | %Inh [7]: 16% | %Inh [8]: 3% | %Inh [9]: 2% | %Inh [10]: 10% | %Inh [11]: 28% | %Inh [12]: 0% | %Inh [13]: 0% | %Inh [14]: 4% | %Inh [15]: 0% | %Inh [16]: 0% | %Inh [17]: 0% | %Inh [18]: 11% | %Inh [19]: 16% | %Inh [20]: 0%

Cc1c(Cn2c(C)nn3c(=O)cc(N4CCO[C@H](C)C4)nc23)cccc1C(F)(F)F [GSK2373690]
%Inh [1]: 13% | %Inh [2]: 0% | %Inh [3]: 26% | %Inh [4]: 0% | %Inh [5]: 1% | %Inh [6]: 18% | %Inh [7]: 0% | %Inh [8]: 0% | %Inh [9]: 1% | %Inh [10]: 0% | %Inh [11]: 0% | %Inh [12]: 0% | %Inh [13]: 0% | %Inh [14]: 6% | %Inh [15]: 0% | %Inh [16]: 2% | %Inh [17]: 0% | %Inh [18]: 32% | %Inh [19]: 25% | %Inh [20]: 2%
